A selection: hits, their analogues and other compounds. The true share with any hit is near 3.7%.
BJeLR lethal: MLPCN primary cell-based screen for lethality selective to Ras in HRASV12 cells; BJeLR (HRASV12) viability, CellTiter-Glo ATP luminescence, 48 h; inhibition, % (concentration not given with the values); 300,000 tested, 0.17% active; AID 1554, 2009; in the data active = inhibition above about 50%; inconclusive = no clear call, values can overlap the other calls
Anthrax LF inh2: Bacillus anthracis LF protease inhibitors, primary screen, biochemical, multiplex microsphere, MLPCN library. 360,000 tested, 0.12% active. multiplex microsphere protease cleavage assay. Lethal factor (Bacillus anthracis), P15917. inhibition, % at 10 µM; also: plate controls were buffer without enzyme for full effect and enzyme alone for no effect
Target sequence (P15917 whole entry, looked up): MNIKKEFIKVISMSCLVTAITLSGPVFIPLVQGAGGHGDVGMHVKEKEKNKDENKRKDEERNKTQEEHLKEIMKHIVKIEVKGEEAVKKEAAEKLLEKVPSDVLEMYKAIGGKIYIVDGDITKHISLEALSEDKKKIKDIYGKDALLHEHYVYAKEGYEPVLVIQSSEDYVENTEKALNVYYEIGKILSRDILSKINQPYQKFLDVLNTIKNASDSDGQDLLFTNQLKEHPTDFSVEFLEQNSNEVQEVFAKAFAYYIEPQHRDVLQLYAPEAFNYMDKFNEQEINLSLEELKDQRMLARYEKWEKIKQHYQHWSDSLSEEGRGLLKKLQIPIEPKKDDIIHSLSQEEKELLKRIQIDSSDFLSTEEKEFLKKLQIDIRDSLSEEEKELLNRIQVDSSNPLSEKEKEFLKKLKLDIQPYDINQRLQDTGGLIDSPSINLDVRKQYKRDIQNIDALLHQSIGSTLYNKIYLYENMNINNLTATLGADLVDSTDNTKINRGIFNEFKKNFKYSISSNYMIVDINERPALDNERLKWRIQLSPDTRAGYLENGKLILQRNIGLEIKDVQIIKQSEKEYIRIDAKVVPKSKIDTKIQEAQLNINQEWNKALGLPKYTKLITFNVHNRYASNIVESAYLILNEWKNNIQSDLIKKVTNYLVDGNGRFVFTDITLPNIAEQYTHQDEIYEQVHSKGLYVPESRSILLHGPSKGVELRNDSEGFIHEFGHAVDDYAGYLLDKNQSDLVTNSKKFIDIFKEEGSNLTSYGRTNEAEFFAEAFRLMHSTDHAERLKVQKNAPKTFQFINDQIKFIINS
Autofluor counter: flagged as autofluorescent in microsphere protease counterscreen | compound autofluorescence counterscreen, microsphere flow cytometry; stronger effect = higher value | 360,000 tested, 3.1% active | fluorescence intensity (concentration not given with the values); in the data active = fluorescence intensity above about 16000; inconclusive = no clear call, values can overlap the other calls
BoNT-F LC inh: BoNT/F light chain protease inhibitors, primary screen, biochemical, flow cytometry, MLPCN library | Multiplex microsphere protease cleavage assay | inhibition, % at 10 µM | 360,000 tested, 0.22% active | AID 588497, 2011; in the data active = inhibition above about 35%, passing the limit was not always enough; inconclusive = no clear call, values can overlap the other calls; also: plate controls were buffer without enzyme for full effect and enzyme alone for no effect
BoNT A protease: BoNT/A light chain protease inhibitors, primary screen, biochemical, flow cytometry, MLPCN library; inhibition, % at 10 µM; Botulinum neurotoxin type A light chain protease (Clostridium botulinum A str. ATCC 3502); multiplex microsphere protease substrate cleavage; AID 588499, 2011; 360,000 tested, 0.17% active; also: plate controls were buffer without enzyme for full effect and enzyme alone for no effect
BH1578 lux ind: inducers of Vibrio cholerae quorum light production without autoinducers, primary screen, BH1578 luxS cqsA deficient, single point; V. cholerae BH1578 lux reporter, luminescence, 6 h; activation, % at 18.7 µM; 350,000 tested, 0.16% active; in the data active = activation mostly above about 9.7%, no sharp cut-off; inconclusive = no clear call, values can overlap the other calls; inactive = mostly below about 3.7%
* hit, by the source's call; i = inactive; ? = inconclusive; · = not tested or not shown. Rule as the data show it, unless noted: active = inhibition above about 30%; inconclusive = no clear call, values can overlap the other calls; inactive = below that.

SMILES	BJeLR lethal	Anthrax LF inh2	Autofluor counter	BoNT-F LC inh	BoNT A protease	BH1578 lux ind
O=C(c1ccc2nc3ccc(Cl)cc3c(=O)n2c1)N1CCC2(CC1)OCCO2	·	1	19917*	2	3	0
CC(C)C(=O)Nc1ccc(C(=O)NCc2cccnc2)cc1	78*	1	2424	-7	1	·
CC1(C(=O)NCc2cccc3ccccc23)CCN1C(=O)Cc1ccc(-c2ccccc2)cc1 (configuration not stated)	·	-1	2968	4	0	i
O=C(N/N=C/c1cccnc1)c1ccc(NC(=O)C(c2ccccc2)c2ccccc2)cc1	106*	0	2530	-18	-2	0
CCOc1ccc(NC(=O)CN2CCN(CC(=O)Nc3ccc(Cl)c(C(F)(F)F)c3)CC2)cc1	4	-4	26476*	-12	-9	i
COc1ncnc2c1ncn2CCCN1CCN(C(=O)C2CC2)CC1	·	-6	3834	-4	0	i
COc1ccccc1-c1cccc(-c2nc(C(=O)Nc3nccs3)cc3c2[C@H](CCO)N(C(C)=O)C3)c1	·	-2	6680	-9	0	·
O=C(Nc1ccc(-c2nc3cc(NC(=O)c4cccs4)ccc3o2)cc1)c1cccs1	5	-1	22139*	-4	-6	-1
CCOC(=O)CSc1nnc(Cc2ccccc2)n1-c1ccc(C)cc1	-1	1	4009	-7	0	1
CCc1nc2ccc(C(=O)NC3CCN(Cc4ccccc4)CC3)cn2c1N(C)Cc1ccc(N(C)C)cc1	·	1	2956	-3	0	0
COc1cc(S(=O)(=O)NC2CCCC2)ccc1F	-7	0	16811*	-2	-1	0
O=S(=O)(c1ccc(Cl)cc1Br)N1CCCCC1	-3	1	20568*	-7	-2	i
CC(C)Oc1cc(F)ccc1-c1cc(C(=O)NCc2cccs2)[nH]n1	·	-2	3954	1	0	0
C=Cc1ccc(Cn2c(C)c(C(=O)NCc3ccc(C#N)cc3)sc2=O)cc1	·	3	5417	0	0	-1
COc1ccc2cc(CN(C)C(=O)CN3C(=O)NC4(CCCC4)C3=O)ccc2c1	·	2	4130	3	0	-1
CCCc1nc2ccc(C)cn2c1Cc1cccc(Cl)c1	·	4	6197	0	1	·
Nc1c(C(O)(C(F)(F)F)C(F)(F)F)ccc2ccccc12	5	-7	17206*	-7	-4	1
CC1=C(C(=O)Nc2ccccc2)C(c2ccco2)NC(=S)N1 (configuration not stated)	0	-1	24277*	-7	-2	2
NS(=O)(=O)c1ccc(CCNC(=O)COC(=O)Cc2ccc(Cl)cc2)cc1	·	6	3750	-6	0	i
O=C(NCc1ccco1)c1ccccc1	0	·	·	·	·	0
CC(C)CC(=O)NC1(C(F)(F)F)C(=O)N(Cc2ccccc2)C2=C1C(=O)CC(C)(C)C2 (configuration not stated)	-3	-3	21893*	4	2	i
Cc1nc(NC(=S)NC(=O)c2ccccc2)sc1C(=O)N(C)C	-5	-3	21936*	1	1	0
CC(=O)Nc1ccc(-c2ccnc3c2CC(C)(C(=O)Nc2ccc(F)c(Cl)c2)O3)cc1 (configuration not stated)	·	-6	3877	-2	0	i
COc1ccc(-c2nc3c(Cl)cc(C(F)(F)F)cn3c2Cc2ccc(C)cc2)cc1OC	·	-1	6191	-5	0	·
Cc1noc(C)c1-c1ccc(C(=O)Nc2ccccc2)c2occc12	·	-6	2970	2	0	i
SMILES	BJeLR lethal	Anthrax LF inh2	Autofluor counter	BoNT-F LC inh	BoNT A protease	BH1578 lux ind
CCCC(=O)N1CCN(c2ccc([N+](=O)[O-])c(NC(C)c3ccccc3)c2)CC1 (configuration not stated)	1	-3	16602*	-4	-1	-5
COc1cc(CNc2ncnc3c2ncn3[C@H]2CN(Cc3cc(OC)c(OC)c(OC)c3)C[C@@H](CO)O2)cc(OC)c1OC	·	11	3861	8	0	-1
COc1ccc(C2=NOC(C(=O)Nc3ccc(C)cc3)C2)cc1OC (configuration not stated)	3	3	21677*	3	2	0
Cc1cc(Br)cn2c(Cc3cccc(F)c3)c(-c3ccccc3)nc12	·	1	6842	3	1	·
Cc1ccc(C2C=CC(C#N)=CN2Cc2ccccc2)cc1 (configuration not stated)	·	-9	6828	2	0	·
Nc1nc(N)c2cc(Sc3ccc4ccccc4c3)ccc2n1	60*	·	·	·	·	-1
O=C1NCN(C2CCCCC2)CN1	·	3	4090	1	0	i
Cc1cc(C)c(-c2noc(C(=O)OC(C)(C)C)c2C(=O)OC(C)(C)C)c(C)c1	3	-2	3233	-5	0	51*
Cc1ccc(NC(=O)c2oc3ccccc3c2NC(=O)c2ccc3c(c2)OCO3)cc1	-13	0	20506*	4	5	-1
CCOC(=O)c1c(C)c(C(=O)NCCCOC(C)C)c(C)n1C	2	-6	19718*	2	2	0
c1ccc(CNc2ccccn2)cc1	7	-17	4375	?	?	i
Cc1cc(NC(=O)Cn2nnc3sc4c(c3c2=O)CCC(C(C)(C)C)C4)no1 (configuration not stated)	1	0	24311*	-4	?	i
O=c1[nH]c(C(Cl)Cl)nc2sc3c(c12)CCN(Cc1ccccc1)C3	2	1	4543	-15	6	-1
COCCN1CCc2c(C)nc3c(-c4ccc(OC)c(OC)c4)cnn3c21	2	-11	9041	2	1	·
C#CCN1C(=O)C(O)(CC(=O)c2cccc(OC)c2)c2ccccc21 (configuration not stated)	1	0	3708	-11	0	-2
O=C(CCC1COc2ccccc2O1)NC1CCCCC1 (configuration not stated)	0	0	23549*	2	0	i
C[C@@H]1CN([C@@H](C)CO)C(=O)CCCn2cc(nn2)CO[C@H]1CN(C)S(=O)(=O)c1ccc(C#N)cc1	·	-3	3452	-4	0	0
CN1/C(=C\C(=O)c2cccs2)Sc2ccccc21	0	6	3120	7	7	0
CCCCNC(=O)C1(C)CCCCN1C(=O)c1ccc2c(c1)CCO2 (configuration not stated)	·	-4	3290	2	0	i
O=C(c1cccc(S(=O)(=O)N2CCOCC2)c1)N1CCN(c2ccccc2)CC1	·	-1	4012	4	-1	-1

From PubChem
